FEN1 inh-1 – blocks human flap endonuclease 1. hit rate 0.35% among 390,000. Recombinant FEN1 flap cleavage, fluorescence, 15 min. Potency, µM (top dose mostly 114 µM), for the others: at the highest dose activity change, negative = inhibition, usual class: inhibitors. AID 588795; note: % is set by controls: 0 for no effect and ±100 for the full control effect; nearly all actives have a fitted effect of over 65% in size
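FEN1 at 10 nM, compound pretreatment for 15 min (room temperature), 50 nM final substrate to initiate; endpoint reads at 0 and 15 min; DMSO-only plates used as vehicle background.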
Pol iota inh – DNA polymerase iota (human) inhibition | Pol iota fluorescent replication assay, 10 min | Potency, µM (highest dose often 115 µM), for the others: top-dose activity, negative = inhibition, hits mostly inhibitors | hit rate 1% among 390,000 | AID 588590
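Fluorescent replication assay read twice, at 0 min and 10 min after adding 50 nM (final) substrate. Enzyme (10 nM) and compounds were first incubated 15 min at room temperature; enzyme-free buffer wells were negative controls.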
Pol kappa inh – inhibitors of human DNA polymerase kappa; Q9UBT6; purified Pol kappa, fluorescent DNA synthesis assay, 10 min; Potency, µM (top dose mostly 107 µM), without a hit: at the top dose activity, negative = inhibition, most hits filed as inhibitors; hit rate 0.53% among 400,000; note: % is set by controls: 0 for no effect and ±100 for the full control effect
Target sequence (Q9UBT6 whole entry, looked up): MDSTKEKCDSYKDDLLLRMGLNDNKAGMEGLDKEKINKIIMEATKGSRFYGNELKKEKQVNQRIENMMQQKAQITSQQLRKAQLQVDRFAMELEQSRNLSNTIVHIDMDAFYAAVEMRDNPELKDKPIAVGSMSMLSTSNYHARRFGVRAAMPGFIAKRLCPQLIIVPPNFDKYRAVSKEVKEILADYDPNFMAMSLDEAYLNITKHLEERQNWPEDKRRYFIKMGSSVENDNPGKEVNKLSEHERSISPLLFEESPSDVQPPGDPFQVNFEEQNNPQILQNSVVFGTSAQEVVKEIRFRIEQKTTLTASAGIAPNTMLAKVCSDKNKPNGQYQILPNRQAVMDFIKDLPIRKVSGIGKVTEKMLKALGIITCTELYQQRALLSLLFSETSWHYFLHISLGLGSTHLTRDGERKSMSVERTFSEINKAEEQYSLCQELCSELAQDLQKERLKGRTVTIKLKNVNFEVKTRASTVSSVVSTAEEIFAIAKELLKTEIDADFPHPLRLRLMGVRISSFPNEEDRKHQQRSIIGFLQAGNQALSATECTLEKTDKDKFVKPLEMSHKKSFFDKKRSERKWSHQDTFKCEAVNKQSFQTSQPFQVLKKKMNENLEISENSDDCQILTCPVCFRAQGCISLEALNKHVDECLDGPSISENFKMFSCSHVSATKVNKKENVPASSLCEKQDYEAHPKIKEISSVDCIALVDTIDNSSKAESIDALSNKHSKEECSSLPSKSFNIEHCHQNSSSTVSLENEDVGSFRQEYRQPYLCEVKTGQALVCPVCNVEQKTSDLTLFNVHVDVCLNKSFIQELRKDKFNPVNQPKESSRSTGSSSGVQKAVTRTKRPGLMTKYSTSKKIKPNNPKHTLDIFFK
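Activity was followed as the change in fluorescence between reads at 0 and 10 min after starting the reaction with 50 nM substrate. Beforehand, 10 nM polymerase had been preincubated with compound for 15 min at room temperature.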
WRN inhibitor – WRN helicase (human) inhibition | Potency, µM (doses to about 114 µM), without a hit: at the highest dose activity change, negative = inhibition, actives largely listed as inhibitors | WRN helicase unwinding, fluorescent forked duplex, kinetic | Q14191 | hit rate 0.46% among 360,000; note: % is set by controls: 0 for no effect and ±100 for the full control effect; nearly all actives have a fitted effect of over 55% in size
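Primary qHTS, 1536-well format. 20 nM WRN + compound, 15 min RT; start with 100 nM forked fluorophore/quencher duplex, 2 mM ATP (final); kinetic read ex 525/em 598 nm.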
POLB inh – blocks human DNA polymerase beta activity | P06746 | Pol beta primer extension/strand displacement, fluorescence kinetic | Potency, µM (series often up to 114 µM), for inactives: top-dose activity change, negative = inhibition, usual class: inhibitors | hit rate 1.3% among 340,000 | AID 485314; note: % is set by controls: 0 for no effect and ±100 for the full control effect
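10 nM enzyme + cpd, 15 min RT; start with substrate 50 nM final; read 0 min and after 10 min RT. Corrected, normalized data; 4-parameter Hill curve fit.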
Pol eta inh – blocks human DNA polymerase eta activity | recombinant Pol eta, fluorescent DNA replication assay | AID 588591 | Potency, µM (series often up to 114 µM), inactives show at the top dose activity change, negative = inhibition, usual class: inhibitors | hit rate 1.2% among 390,000 | Q9Y253; note: % is set by controls: 0 for no effect and ±100 for the full control effect
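Pol eta (10 nM) was preincubated with compounds for 15 min at room temperature, after which fluorescent replication substrate (50 nM final) was added to start the reaction. Fluorescence was read kinetically at 0 and 10 min.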
FEN1 inh-2 – confirmation of human FEN1 inhibitors | shares compounds with FEN1 inh-1 | FEN1 flap cleavage, TAMRA/BHQ2 fluorogenic DNA substrate | Potency, µM, most hits filed as inhibitors | hit rate 79% among 880 | AID 720498; note: nearly all actives have a fitted effect of over 60% in size
* marks the source's active call; other numbers are inactive results; ? = inconclusive; · = not tested or not shown; [ ] = another dose, or the depositor's remark. Hits are enriched below; roughly 2.4% of the tested compounds scored in any of these assays. Calls come from the whole dose curve; as a rule, active = well fitted curve in the direction sought with a large enough effect; inconclusive = small, poorly fitted or top-dose-only effect, or another doubt; inactive = no such curve, though single readings can be large; an effect the other way counts as inactive or inconclusive. Potency is the fitted concentration of half-maximal effect.

SMILES	FEN1 inh-1	Pol iota inh	Pol kappa inh	WRN inhibitor	POLB inh	Pol eta inh	FEN1 inh-2
CN(C(=O)COc1ncnc2ccc(Br)cc12)C1CCCCC1	·	·	·	-5.4%	·	-9.3%	·
CCNS(=O)(=O)c1ccc2nc(NC(=O)c3cccnc3)sc2c1	-16.3%	8.5%	-10.6%	-5.3%	-0.3%	-9.8%	·
CN(C)CCNc1ccc(CO)c2oc3ccc(O)cc3c(=O)c12	35.5µM*	?	-21.4%	7.4%[11.6 µM]	·	-6.7%	30.1*
c1cnc2c(c1)ccc1cccnc12	?	-6.0%[58.9 µM]	-5.5%[60.1 µM]	-6.1%	10.4%[57.1 µM]	1.3%[57.1 µM]	·
CN1CCCC1CCNc1ncnc2ccc(-c3ccc4c(c3)OCO4)cc12 (configuration not stated)	·	·	·	·	·	·	47.8*
NC(N)=Nc1nc(-c2ccccc2)c2cc(F)ccc2n1	79.4µM*	20.0%	-18.0%	15.1%[11.6 µM]	?	-2.6%	53.6*
O=C(Nc1nc2c(F)cccc2s1)c1ccco1	13.7%	4.1%	15.8%	0.7%	0.9%	-10.0%	·
COc1ccc(S(=O)(=O)N2CCN(c3ccccc3)CC2)cc1-c1noc(C)n1	13.6%	15.3%	-22.0%	·	4.1%	-23.0%	·
COc1cc(OC)c(-c2nn3c(-c4n[nH]c5c4CCC5)nnc3s2)cc1OC	-7.2%	-16.0%	-9.2%	·	·	·	·
CC(=O)Nc1sc2c(c1-c1ccc3nc[nH]c3c1)CCNC2	·	·	·	·	·	·	37.9*
CC(=O)c1cccc(NC(=O)c2cccc(N3C(=O)c4ccccc4C3=O)c2)c1	?	-10.1%	4.0%	?	?	?	?
COc1cc(/C=C2\SC(=S)N(C(Cc3ccccc3)C(=O)O)C2=O)ccc1O (configuration not stated)	?	?	?	50.1µM*	50.1µM*	?	?
COc1cc(/C=C2/SC(=S)N(CC3CCCO3)C2=O)ccc1O (configuration not stated)	44.7µM*	?	-21.0%	79.4µM*	?	?	42.6*
COc1ccc(CCNC(=O)C(=O)NCC(c2ccco2)S(=O)(=O)c2cccs2)cc1 (configuration not stated)	-5.7%	16.4%	-0.9%[60.1 µM]	·	2.2%	-17.9%	·
Cc1cc(N2CCN(c3ccc(F)cc3)CC2)n2cnnc2n1	-7.2%	-11.9%	-14.8%	·	-8.6%	-14.4%	·
COc1cc2c(Cc3ccccc3)cncc2cc1O	2.2%	19.3%	89.1µM*	-0.7%[11.6 µM]	·	0.3%	?
CN(C)c1ccc(C=c2c3ccccc3n3c2c2c([n+]3C)CCCC2)cc1	22.4µM*	-27.2%	-28.3%	22.4µM*	·	?	30.1*
CCC(CC)CN1CCC(CN2C(=O)C(=O)NC[C@@H]2CC(C)C)CC1	·	·	·	-7.9%	·	·	·
CCOC(=O)c1c(CSc2ccccc2)n(C)c2cc(Br)c(OCC(O)CNC(CO)(CO)CO)cc12 (configuration not stated)	44.7µM*	?	-24.5%	?	?	?	42.6*
O=C(NCCc1csc(-c2ccc(Cl)cc2)n1)c1cccs1	-23.1%	-16.4%	-5.6%[60.1 µM]	·	-2.8%	-24.4%	·
COc1ccc(-c2c(-c3ccccc3)c(C(=O)C(=O)NCCCN(C)C)n3ccc4cc(OC)c(OC)cc4c23)cc1OC	39.8µM*	102.3%	?	-10.2%	-40.8%	?	33.8*
CC1CCCC(NC(=O)COC(=O)c2ccc([N+](=O)[O-])s2)C1C (configuration not stated)	-23.8%	89.1µM*	-18.7%	-8.4%	·	?	6.01*
CCN1CCN(c2nc(Nc3ccc(NC(C)=O)cc3)nc(Nc3ccc(NC(C)=O)cc3)n2)CC1	?	?	?	25.1µM*	?	?	?
C/C=C\C=C/C(=O)Nc1cccc(C2=NOC3(C2)C[C@H](C(N)=O)N(C(=O)CC)C3)c1 (some centres not stated)	1.7%	?	-3.5%	-18.8%	-2.3%	?	·
Cc1ccc(-n2c(=O)c3c4c(sc3n(Cc3cccc(Cl)c3)c2=O)CCC4)cc1C	17.9%	-0.8%	4.1%	·	11.0%	-1.0%	·
SMILES	FEN1 inh-1	Pol iota inh	Pol kappa inh	WRN inhibitor	POLB inh	Pol eta inh	FEN1 inh-2
O=c1c2ccccc2nc(N/N=C/c2ccc(O)cc2)n1O	25.1µM*	-5.7%	0.5%	-10.8%[57.1 µM]	6.4%	-13.7%	30.1*
COc1ccc(-c2nc3c(c(SCC(=O)N4CCOCC4)n2)Cc2c(CO)cnc(C)c2O3)cc1	10.9%	3.9%	-8.4%	-0.5%	16.5%	-2.2%	·
O=C1CCC[C@@H]2C[C@@]3(C[C@@H]4CCN1[C@H]24)Nc1ccccc1NC3=NC1CCCCC1	-4.3%	7.7%	-4.6%	·	·	·	·
COc1ccccc1NC(=O)C(=O)N/N=C/c1cccs1	31.6µM*	-40.2%	-24.9%	-16.6%	?	?	30.1*
CC(C)CCCC(C)N (configuration not stated)	·	·	2.5%[19.4 µM]	·	·	·	·
CCOc1cc(/C=C2\C(=O)N(CCC#N)N=C2C)ccc1OCC(N)=O	-4.6%	?	-2.9%	-13.4%[57.1 µM]	5.8%	-17.2%	?
CCn1c(SCC(=O)N/N=C/c2ccc(C)o2)nnc1-c1ccccc1	-6.5%	55.9%	2.1%	3.7%	-1.2%	-7.6%	·
CC(OC(=O)c1ccc([N+](=O)[O-])s1)C(=O)NC1CCCCC1C (configuration not stated)	-19.6%	?	-20.6%	2.0%[11.6 µM]	·	-17.9%	12*
c1ccc2c(c1)c1c(c3ccccc32)CN2CCCC2C1 (configuration not stated)	17.8µM*	?	-30.9%	0.4%[11.6 µM]	·	?	37.9*
N[C@@H](Cn1c2c(c(=O)[nH]c1=O)CCC2)C(=O)O	·	·	-11.8%[60.1 µM]	·	·	·	·
CCOC(=O)c1ccc(CN(Cc2ccc(Br)cc2)S(=O)(=O)c2cccc(Cl)c2C)cc1	-8.5%	3.2%	-5.7%[60.1 µM]	·	2.1%	-8.6%	·
CC(=O)c1ccc(NC(=O)c2ccc3c(c2)C(=O)N(c2ccccn2)C3=O)cc1	-1.3%	14.7%	3.2%	-5.5%	-18.4%	-15.3%	·
